Screens deposited in PubChem by several laboratories.
The list is not random: actives were taken first. Their share in the collection is about 1.9%.
BaF3 tox – counter-screen for JAK2V617F inhibitors: parental Ba/F3 viability inhibitors; CellTiter-Glo ATP luminescence; inhibition, % at 5.6 µM; actives 1.1% (n = 220,000);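 active = inhibition above a per-campaign cutoff, the mean inhibition of all tested compounds plus 3 SD, cut at about 27% in these data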;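 also: 0% = DMSO wells and 100% = JAK Inhibitor I control wells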
APP 5UTR inh – APP translation inhibition. SH-SY5Y APP 5'UTR-luciferase reporter, luminescence. inhibition, % at 2 µM. actives 0.82% (n = 190,000). AID 1285;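 active = inhibition above a set limit, derived from the sample mean plus 3 SD, cut at about 45% in these data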
IEC-6 tox – IEC-6 cytotoxicity, counter-screen for KLF5 inhibitors. inhibition, % at 5 µM. actives 0.78% (n = 290,000). luminescence viability;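 also: 0% = plate median of test compound wells and 100% = cytotoxic reference compound wells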
Ba/F3 V617F tox – lowers viability of Ba/F3 cells expressing EpoR and JAK2V617F; ATP luminescence; inhibition, % at 5.6 µM; actives 1.1% (n = 220,000);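 active = inhibition above the campaign mean plus 3 SD over all tested compounds, cut at about 24% in these data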;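 also: cytokine-independent growth of Ba/F3 cells driven by EpoR plus mutant JAK2; 0% = DMSO-treated cells and 100% = JAK inhibitor I control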
KLF5 inhibitor – kruppel-like factor 5 inhibition; DLD-1 KLF5 promoter-luciferase reporter, luminescence; inhibition, % at 5 µM; actives 0.23% (n = 290,000);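 active = inhibition above a per-plate limit of that plate's mean compound inhibition plus 3 SD, cut at about 60% in these data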;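 also: 0% = DMSO wells and 100% = LY294002 at 200 µM; higher means less KLF5 promoter-driven luciferase light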
IEC-6 tox confirm – confirmation of cytotoxic compounds in rat IEC-6 intestinal epithelial cells; shares compounds with IEC-6 tox; IEC-6 rat intestinal epithelial viability, luminescence; inhibition, % at 5 µM; actives 63% (n = 1,900); AID 1907;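 also: 0% = vehicle and 100% = reference cytotoxic drug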
Active calls of the source: *. Rule as the data show it, unless noted: active = inhibition above about 22%; inactive = the rest.

How did CC(=O)CC1OC(=O)C(Br)=C1NCc1ccccc1 (stereo unspecified) do in these assays?
BaF3 tox: 28.4*; APP 5UTR inh: 71.2*; IEC-6 tox: 33.9*; Ba/F3 V617F tox: 75.2*; KLF5 inhibitor: -28.2; IEC-6 tox confirm: 8.9

Results for O=C(Nc1ccc(N2CCN(C(=O)c3cccs3)CC2)cc1)c1cccc(F)c1 ?
IEC-6 tox: 4.9; KLF5 inhibitor: -0.7

Results for COc1ccc(C)cc1NC(=O)CNC(c1ccccc1)c1ccc(C)cc1 (stereo unspecified) ?
IEC-6 tox: 68.6*; KLF5 inhibitor: 52.0; IEC-6 tox confirm: 50.8*

Results for CCN1/C(=C/c2ccc3cc(C)ccc3[n+]2CC)Sc2cc(C)ccc21 ?
BaF3 tox: 84.8*; APP 5UTR inh: 63.1*; IEC-6 tox: 34.8*; Ba/F3 V617F tox: 99.3*; KLF5 inhibitor: 16.9; IEC-6 tox confirm: 33.9*

Results for CCOc1ccc(S(=O)(=O)NCc2cccnc2)cc1NC(=O)c1ccccc1F ?
IEC-6 tox: 33.4*; KLF5 inhibitor: 25.6; IEC-6 tox confirm: 6.6

Results for O=C(O)c1cc(-c2ccc(Cl)cc2)n(-c2ccc(F)cc2)n1 ?
IEC-6 tox: 0.5; KLF5 inhibitor: 4.1

Results for CC(C)(C)C(=O)NC(=S)NNC(=O)c1ccc(-c2ccccc2)cc1 ?
BaF3 tox: 35.7*; APP 5UTR inh: 67.2*; IEC-6 tox: 39.7*; Ba/F3 V617F tox: 37.2*; KLF5 inhibitor: 56.6; IEC-6 tox confirm: 47.4*

What do the screens show for `O=C(CN1C(=O)NC2(CCCC2)C1=O)Nc1ccc(Cl)cc1F`?
IEC-6 tox: -2.4; KLF5 inhibitor: -13.1

What do the screens show for `Cc1cc(NC(=O)CSc2nnc3c(C)cc4c(C)ccc(C)c4n23)no1`?
BaF3 tox: 9.9; APP 5UTR inh: 13.6; IEC-6 tox: 54.9*; Ba/F3 V617F tox: 2.2; KLF5 inhibitor: 52.4; IEC-6 tox confirm: 21.5

What do the screens show for `Cc1c(Cl)cccc1NC(=O)c1ncn[nH]1`?
BaF3 tox: -4.0; IEC-6 tox: 0.0; Ba/F3 V617F tox: -2.9; KLF5 inhibitor: -25.6

What do the screens show for `COc1ccc(Nc2nc(-c3sc(C)nc3C)cs2)c(OC)c1`?
IEC-6 tox: 59.9*; KLF5 inhibitor: 12.1; IEC-6 tox confirm: 40.1*

What do the screens show for `CC(=O)/C(C#N)=C1\NC(=O)C(Cc2ccc(C)c(C)c2)S1` (stereo unspecified)?
BaF3 tox: 4.7; APP 5UTR inh: -30.1; IEC-6 tox: 78.3*; Ba/F3 V617F tox: -1.7; KLF5 inhibitor: 29.0; IEC-6 tox confirm: 50.3*

How did CCn1cc(C(=O)NCCC(=O)NCCCO)c(=O)c2cc3c(cc21)OCO3 do in these assays?
IEC-6 tox: 1.7; KLF5 inhibitor: -9.3

How did OCCN(Cc1ccccc1)c1ncnc2sccc12 do in these assays?
IEC-6 tox: 4.7; KLF5 inhibitor: 4.4

What do the screens show for `CCOC(=O)C/C(C)=N/NC(=O)C1CC1(c1ccccc1)c1ccccc1` (stereo unspecified)?
BaF3 tox: 0.2; APP 5UTR inh: -11.3; IEC-6 tox: -7.4; Ba/F3 V617F tox: -3.7; KLF5 inhibitor: -3.0

How did COc1ccc(F)cc1Cn1nc(C(=O)O)c2ccccc2c1=O do in these assays?
IEC-6 tox: 36.4*; KLF5 inhibitor: -0.4; IEC-6 tox confirm: 21.3

Results for CC1(C)C2CC=C(/C=N/NC(=S)Nc3cccnc3)C1C2 (stereo unspecified) ?
BaF3 tox: 3.6; APP 5UTR inh: -17.9; IEC-6 tox: -6.3; Ba/F3 V617F tox: -1.9; KLF5 inhibitor: -4.0

What do the screens show for `Cc1cccc(OCC(=O)Nc2ccc3c(c2)nc(CCN2CCN(c4ccccn4)CC2)n3C)c1`?
IEC-6 tox: 3.1; KLF5 inhibitor: -11.9

How did CC1=C/C(=N\NC(=S)Nc2cccnc2)CC(C)(C)C1 do in these assays?
BaF3 tox: 6.7; APP 5UTR inh: -0.6; IEC-6 tox: 29.2*; Ba/F3 V617F tox: 8.2; KLF5 inhibitor: -8.4; IEC-6 tox confirm: 59.4*

What do the screens show for `CN1/C(=C/c2cccc[n+]2CCO)Sc2ccccc21`?
IEC-6 tox: 3.0; KLF5 inhibitor: -18.1

How did CCCCCCCC(=O)NNC(=O)CC(=O)Nc1ccccc1C(=O)O do in these assays?
BaF3 tox: -0.1; APP 5UTR inh: -9.2; IEC-6 tox: 8.7; Ba/F3 V617F tox: -1.1; KLF5 inhibitor: -20.6

How did CCS(=O)(=O)Nc1ccc(C2=NN(S(=O)(=O)CC)C(c3cccs3)C2)cc1 (stereo unspecified) do in these assays?
IEC-6 tox: -2.3; KLF5 inhibitor: -26.6

How did CCCS(=O)(=O)N1CCCC(C(=O)Nc2ccc3c(c2)CCC3)C1 (stereo unspecified) do in these assays?
IEC-6 tox: 6.9; KLF5 inhibitor: -12.1

Results for CCOC(=O)N1CCN(C(=O)Cn2nc(C)n3nc(-c4ccccc4)cc3c2=O)CC1 ?
IEC-6 tox: 1.3; KLF5 inhibitor: 3.2

What do the screens show for `CC(C)(C)c1ccc(C(=O)NNC(=S)NC(=O)c2cccnc2)cc1`?
IEC-6 tox: 30.2*; KLF5 inhibitor: 26.5; IEC-6 tox confirm: 22.9*

How did O=C(NCC1CCCO1)C(c1ccc(F)cc1)N(Cc1ccc(F)cc1)C(=O)Cn1nnc(-c2cccs2)n1 (stereo unspecified) do in these assays?
BaF3 tox: 2.5; APP 5UTR inh: -10.0; IEC-6 tox: -2.7; Ba/F3 V617F tox: -1.1; KLF5 inhibitor: -9.6

What do the screens show for `CCCCN=C1NN=C(c2ccc3c(c2)OCCO3)CS1`?
BaF3 tox: 7.5; APP 5UTR inh: -80.2; IEC-6 tox: -2.8; Ba/F3 V617F tox: -5.6; KLF5 inhibitor: 28.1

Results for CC(Nc1ncnc2ccccc12)c1ccccc1 (stereo unspecified) ?
IEC-6 tox: 28.1*; KLF5 inhibitor: -49.5; IEC-6 tox confirm: 27.2*

Results for Cc1ccc(Nc2nc(N/N=C/c3c[nH]c4ccccc34)nc(N3CCOCC3)n2)cc1 ?
BaF3 tox: 61.7*; APP 5UTR inh: 31.8; IEC-6 tox: 90.1*; Ba/F3 V617F tox: 80.2*; KLF5 inhibitor: -30.3; IEC-6 tox confirm: 93.9*

Results for Cc1cc(C)cc(Oc2ccc(NC(=O)C3CC=CCC3C(=O)O)cc2)c1 (stereo unspecified) ?
BaF3 tox: 9.2; APP 5UTR inh: -4.6; IEC-6 tox: 3.2; Ba/F3 V617F tox: 5.0; KLF5 inhibitor: -3.8

Results for CCOc1cc(C(=O)NN=C2CCCC2)cc(OCC)c1OCC ?
IEC-6 tox: 79.9*; KLF5 inhibitor: 16.6; IEC-6 tox confirm: -0.5

Results for Cc1cccc(NC(=O)c2ccc([N+](=O)[O-])o2)c1C ?
BaF3 tox: -7.8; APP 5UTR inh: 5.4; IEC-6 tox: 34.0*; Ba/F3 V617F tox: 4.6; KLF5 inhibitor: -16.9; IEC-6 tox confirm: 23.0*
